Among the data in PubChem BioAssay are composite z-score, composite Z-score and z-score values, retold here.

One assay concerns the target Albumin (Bos taurus) (UniProt P02769). Description: compounds binding labelled BSA control protein – biochemical, small-molecule microarray, Alexa647 label, 635/667 nm fluorescence, artefact control for SMM control protein annotation, profiling panel (AID 1118).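 Further: score merges 667 nm emission intensity and signal-to-noise per printed compound spot.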 The following applies: BSA-A647 binding, fluorescence 635 nm, higher = more signal.
Assay [1] in a line: probe aXIP binding to arrayed compounds – biochemical, NeuroSMM set, 635/667 nm fluorescence, primary screen (AID 1119).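 Further: probe is the protein aXip251-270 applied at 1 µg/mL to compound-printed slides; binding of probe to printed compounds measured as 667 nm fluorescence plus signal to noise.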 Conditions: small-molecule microarray, higher = more signal, called active from +8 up or from −8 down.
Assay [2] is described as follows: probe aNOTCH3 binding on compound microarray – biochemical, small-molecule microarray, 635/667 nm fluorescence, primary screen (AID 1120).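 Further: probe is a biotin-tagged antibody raised against NOTCH3 rather than NOTCH3 protein; score merges spot fluorescence near 667 nm with spot signal to noise.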 The following applies: higher = more signal.
The nature of assay [3]: probe aNOTCH2 binding on compound microarray – biochemical, small-molecule microarray, 635/667 nm fluorescence, primary screen (AID 1121).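 Further: score merges feature fluorescence read at 667 nm with its signal to noise.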 The following applies: higher = more signal.
Assay [4] addresses Carbonic anhydrase 2 (Homo sapiens) (UniProt P00918). Kind of assay: compounds binding carbonic anhydrase 2 – biochemical, small-molecule microarray, Alexa647-labelled CAII, profiling panel (AID 1122). Conditions: CAII-A647 binding fluorescence, higher = more signal.
The nature of assay [5]: COS7 lysate on small-molecule microarray, probe aHis, 635 nm (AID 1123).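 Further: z-score combines 667nm fluorescence intensity with signal-to-noise per printed compound spot.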 Conditions: COS7 cell lysate, fluorescence, higher = more signal.
Assay [6] in a line: probe aLAP1 signal on lysate-treated microarray – cell lysate, small-molecule microarray, COS7 lysate, primary screen (AID 1124).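 Further: lysate comes from COS7 cells expressing LAP1 and is applied at 0.3 µg/mL; score merges spot fluorescence near 667 nm with signal-to-noise over triplicate slides.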 The following applies: probe aLAP1, fluorescence, higher = more signal.
The subject of a further assay is Sam68 (KHDRBS1). Description: compounds binding KHDRBS1 protein – biochemical, small-molecule microarray, 635 nm fluorescence, primary screen (AID 1125).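 Further: score merges 667 nm channel intensity with signal to noise over triplicate slides.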 Conditions: higher = more signal.
In assay [7] the test system is Chordin-like protein 2 (CHRDL2). Description: compounds binding chordin-like 2 – biochemical, small-molecule microarray, 635 nm fluorescence, primary screen (AID 1126).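 Further: printed compound slides probed with Chrdl2 protein at 4 µg/mL for 1 h at 4 C; score merges 667 nm emission intensity with signal to noise over three replicate slides.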 The following applies: fluorescence 635 nm, higher = more signal.
In assay [8] the target is Concanavalin-A (Canavalia ensiformis) (UniProt P02866). Kind of assay: compounds binding concanavalin A lectin – biochemical, small-molecule microarray, Alexa647 label, 635 nm, artefact control for SMM control protein annotation, primary screen (AID 1127).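 Further: z combines 667 nm emission intensity with signal-to-noise across three replicate slides.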 The following applies: ConA-A647 binding fluorescence, higher = more signal.
Sequence of Concanavalin-A (Canavalia ensiformis) (P02866 whole entry, looked up): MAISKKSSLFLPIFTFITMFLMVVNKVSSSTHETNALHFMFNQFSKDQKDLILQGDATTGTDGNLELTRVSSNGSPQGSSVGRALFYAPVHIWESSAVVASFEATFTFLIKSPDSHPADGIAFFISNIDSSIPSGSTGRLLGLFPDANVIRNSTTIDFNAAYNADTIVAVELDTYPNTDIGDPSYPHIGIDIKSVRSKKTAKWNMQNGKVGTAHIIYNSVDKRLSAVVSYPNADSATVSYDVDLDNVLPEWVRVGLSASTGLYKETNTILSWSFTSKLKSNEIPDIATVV
Assay [9] can be described thus: compounds binding Alexa647 anti-His antibody – biochemical, small-molecule microarray, 635 nm fluorescence, artefact control for SMM control protein annotation, primary screen (AID 1128).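 Further: score merges feature fluorescence with signal-to-noise for each printed compound spot.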 Conditions: higher = more signal.
For assay [10], the system named is Human papillomavirus type 1a E7 protein (residues 1-88). Kind of assay: HPV1a E7 small-molecule binders, primary screen, biochemical, small-molecule microarray, residues 1-88, 635 nm (AID 1129). Conditions: small-molecule microarray binding, fluorescence 635 nm; higher = more signal.
In assay [11] the target is Focal adhesion kinase 1 (Homo sapiens) (UniProt Q05397). Description: PTK2 protein binding on printed compound slides – biochemical, small-molecule microarray, 635/667 nm fluorescence, BSA, DTT, primary screen (AID 1130).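 Further: composite of spot emission at 667 nm and signal to noise over triplicate slides.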 Conditions: 635 nm fluorescence, higher = more signal.
Sequence of Focal adhesion kinase 1 (Homo sapiens) (Q05397 whole entry, looked up): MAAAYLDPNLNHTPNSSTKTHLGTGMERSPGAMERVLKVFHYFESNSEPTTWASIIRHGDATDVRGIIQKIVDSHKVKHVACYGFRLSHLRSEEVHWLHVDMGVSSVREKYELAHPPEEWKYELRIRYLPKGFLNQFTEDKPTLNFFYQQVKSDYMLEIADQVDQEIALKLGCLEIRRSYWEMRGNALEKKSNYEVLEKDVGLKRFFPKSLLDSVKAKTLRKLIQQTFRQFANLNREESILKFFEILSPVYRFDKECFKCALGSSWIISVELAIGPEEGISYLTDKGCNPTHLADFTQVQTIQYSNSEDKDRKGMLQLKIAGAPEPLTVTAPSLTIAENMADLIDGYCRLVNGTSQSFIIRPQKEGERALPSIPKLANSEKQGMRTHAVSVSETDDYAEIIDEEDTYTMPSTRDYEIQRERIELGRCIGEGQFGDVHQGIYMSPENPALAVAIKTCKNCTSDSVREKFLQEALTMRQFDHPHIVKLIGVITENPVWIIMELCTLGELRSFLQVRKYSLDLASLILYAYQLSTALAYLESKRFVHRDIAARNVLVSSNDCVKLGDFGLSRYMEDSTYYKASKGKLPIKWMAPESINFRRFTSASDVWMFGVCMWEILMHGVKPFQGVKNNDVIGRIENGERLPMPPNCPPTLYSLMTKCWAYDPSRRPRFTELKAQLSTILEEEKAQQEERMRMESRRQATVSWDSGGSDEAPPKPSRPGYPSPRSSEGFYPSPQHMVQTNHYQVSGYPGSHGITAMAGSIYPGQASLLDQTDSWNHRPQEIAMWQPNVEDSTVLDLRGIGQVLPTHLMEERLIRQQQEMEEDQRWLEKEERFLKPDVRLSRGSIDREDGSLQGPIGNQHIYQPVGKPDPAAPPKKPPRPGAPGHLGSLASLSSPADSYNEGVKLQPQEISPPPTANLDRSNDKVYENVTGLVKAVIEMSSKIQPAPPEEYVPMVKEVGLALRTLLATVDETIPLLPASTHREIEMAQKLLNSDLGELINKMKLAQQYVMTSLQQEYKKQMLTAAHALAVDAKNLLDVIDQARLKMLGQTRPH
Assay [12] concerns Fibrinogen (Alexa647-labelled). Kind of assay: Alexa647-fibrinogen binding to printed small molecules – biochemical, small-molecule microarray, 635/667 nm fluorescence, artefact control for SMM control-protein annotation, profiling panel (AID 1131).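 Further: z-score merges 667 nm fluorescence with per-spot signal-to-noise over triplicate slides.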 The following applies: fibrinogen-A647 binding fluorescence, higher = more signal.
Assay [13] addresses Follistatin (Homo sapiens) (UniProt P19883). Kind of assay: FST protein binding to printed compounds – biochemical, small-molecule microarray, 635/667 nm fluorescence, primary screen (AID 1132). Conditions: 635 nm fluorescence, higher = more signal.
Assay [14] addresses Fibroblast growth factor 2 (Homo sapiens) (UniProt P09038). Kind of assay: basic fibroblast growth factor binding to printed compounds – biochemical, small-molecule microarray, 635/667 nm fluorescence, primary screen (AID 1133). The following applies: FGF2, fluorescence 635/667, higher = more signal.
A short description of assay [15]: JC-1 mitochondrial potential readout, lung cancer cells – cell-based, A549, JC-1 fluorescence, basal, 24 h, 100 nL, profiling panel (AID 1138).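 Further: A549 lung adenocarcinoma cells under basal conditions with no added stimulus; test concentration not given here.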 The following applies: higher = more signal.
Another assay relates to Lefty1. Description: Lefty1 protein binding to printed compounds – biochemical, small-molecule microarray, 635/667 nm fluorescence, primary screen (AID 1139). The following applies: fluorescence 635/667, higher = more signal.
Assay [16] concerns wheat germ agglutinin (Triticum aestivum), Alexa647-labelled. Kind of assay: Alexa647-WGA lectin binding to printed small molecules – biochemical, small-molecule microarray, 635/667 nm fluorescence, artefact control for SMM control-protein annotation, profiling panel (AID 1140).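 Further: score merges 667 nm feature emission with signal to noise over triplicate slides.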 The following applies: WGA-A647 binding, 635 nm fluorescence, higher = more signal.
The target of assay [17] is Luciferin 4-monooxygenase (Photinus pyralis) (UniProt P08659). Kind of assay: inhibition of purified Photinus pyralis luciferase – biochemical, luminescence, purified enzyme, 2006 set, primary screen (AID 1141).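 Further: cell-free assay with purified firefly luciferase at 100 ng per well in PBS; test concentration not given here.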 Conditions: purified firefly luciferase, SteadyGlo luminescence, 30 min; higher = more signal, called active from +8 up or from −8 down.
Sequence of Luciferin 4-monooxygenase (Photinus pyralis) (P08659 whole entry, looked up): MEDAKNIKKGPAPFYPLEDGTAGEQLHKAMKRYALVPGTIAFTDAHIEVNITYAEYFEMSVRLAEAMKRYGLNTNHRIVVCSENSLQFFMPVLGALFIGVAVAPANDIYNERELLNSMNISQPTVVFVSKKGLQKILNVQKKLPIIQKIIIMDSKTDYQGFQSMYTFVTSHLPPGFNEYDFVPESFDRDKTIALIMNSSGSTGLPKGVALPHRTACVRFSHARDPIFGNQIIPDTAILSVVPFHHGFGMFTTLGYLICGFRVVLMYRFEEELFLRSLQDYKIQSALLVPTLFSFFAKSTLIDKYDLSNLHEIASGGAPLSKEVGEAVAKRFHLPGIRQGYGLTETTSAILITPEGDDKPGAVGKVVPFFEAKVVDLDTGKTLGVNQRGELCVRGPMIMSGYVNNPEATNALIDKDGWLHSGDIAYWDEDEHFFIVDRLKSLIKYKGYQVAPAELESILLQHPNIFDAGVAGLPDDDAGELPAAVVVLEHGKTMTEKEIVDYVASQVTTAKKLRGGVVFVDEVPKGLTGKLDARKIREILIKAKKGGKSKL

Molecules are shown by their SMILES. The source made the active and inactive calls.

Sequence of Albumin (Bos taurus) (P02769 whole entry, looked up): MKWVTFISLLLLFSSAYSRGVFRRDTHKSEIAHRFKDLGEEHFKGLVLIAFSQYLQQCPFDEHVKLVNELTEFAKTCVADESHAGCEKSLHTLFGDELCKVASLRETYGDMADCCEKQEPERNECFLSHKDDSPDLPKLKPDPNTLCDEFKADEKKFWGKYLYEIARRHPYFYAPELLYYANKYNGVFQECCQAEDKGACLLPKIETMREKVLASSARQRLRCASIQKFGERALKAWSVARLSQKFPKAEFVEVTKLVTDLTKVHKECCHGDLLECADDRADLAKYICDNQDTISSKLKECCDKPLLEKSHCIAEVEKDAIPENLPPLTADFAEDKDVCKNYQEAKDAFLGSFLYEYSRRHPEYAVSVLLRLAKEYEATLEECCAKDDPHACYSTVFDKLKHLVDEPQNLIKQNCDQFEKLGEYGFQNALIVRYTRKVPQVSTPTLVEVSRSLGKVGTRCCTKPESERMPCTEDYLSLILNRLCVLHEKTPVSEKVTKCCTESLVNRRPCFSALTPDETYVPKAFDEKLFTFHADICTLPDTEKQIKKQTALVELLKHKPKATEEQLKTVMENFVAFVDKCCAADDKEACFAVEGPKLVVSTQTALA
Sequence of Fibroblast growth factor 2 (Homo sapiens) (P09038 whole entry, looked up): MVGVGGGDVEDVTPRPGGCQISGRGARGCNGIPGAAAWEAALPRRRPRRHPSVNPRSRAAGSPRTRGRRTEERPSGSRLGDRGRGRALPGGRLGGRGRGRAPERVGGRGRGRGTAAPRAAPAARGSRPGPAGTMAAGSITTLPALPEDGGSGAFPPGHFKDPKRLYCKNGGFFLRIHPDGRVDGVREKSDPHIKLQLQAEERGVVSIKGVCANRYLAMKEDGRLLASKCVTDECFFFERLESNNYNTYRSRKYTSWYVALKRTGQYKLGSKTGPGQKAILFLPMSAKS
Sequence of Follistatin (Homo sapiens) (P19883 whole entry, looked up): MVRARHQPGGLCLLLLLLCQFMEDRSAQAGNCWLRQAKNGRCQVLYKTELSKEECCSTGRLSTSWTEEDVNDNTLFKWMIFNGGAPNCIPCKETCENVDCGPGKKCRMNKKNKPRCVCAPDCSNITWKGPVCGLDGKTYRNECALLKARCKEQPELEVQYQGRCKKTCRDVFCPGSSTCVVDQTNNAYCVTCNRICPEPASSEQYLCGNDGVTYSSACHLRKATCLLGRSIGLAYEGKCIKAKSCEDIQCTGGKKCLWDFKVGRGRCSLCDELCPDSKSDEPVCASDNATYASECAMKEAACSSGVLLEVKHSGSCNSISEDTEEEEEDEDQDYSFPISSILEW

For the compound `CCOC(=O)[C@H](CC(C)C)NC(=O)CCC1CC(OC(=O)NCc2cccc3ccccc23)CC2(CCCC(COC(=O)NCCc3ccccc3OC)O2)O1` (stereo not given in full), the composite z-score is 0.752 in the assay with Albumin (Bos taurus); -0.155 in assay [2]; -0.0708 in [3]; 0.211 in [4]; 0.398 in assay [5]; 0.251 in assay [6]. In addition, the composite z-score in the assay with Sam68 (KHDRBS1) was determined as 1.3; in [7], 0.566; in assay [8], 1.11; in [9] it was 1.02; in assay [10], 1.12; in assay [11], 0.0969. The composite z-score in [12] is 0.949; in [13] it was 0.583; in assay [14], 0.485; with Lefty1, 1.5; in assay [16] it was 0.225. Further, the composite Z-score in [1] is 0.0898 (inactive). Further, the z-score was 0.041 in assay [15] and 0.755 (inactive) in assay [17].
For `COC(=O)CC=C[C@@H](C)[C@@H](C=NO[C@H](C)c1cn([C@@H]2COC[C@H]2O)nn1)OC`, the composite z-score in the assay with Albumin (Bos taurus) is 0.162; in assay [2], -0.0377; in assay [3], -0.122; in assay [4], -0.111; in [5], 0.214; in assay [6] it was -0.115. In addition, the composite z-score was 0.747 in the assay on Sam68 (KHDRBS1); 0.666 in assay [7]; 0.266 in assay [8]; 1.19 in [9]; 0.695 in [10]; -0.0208 in [11]. Also, the composite z-score is -0.0974 in assay [12]; 0.341 in assay [13]; 0.796 in assay [14]; 0.645 in the assay with Lefty1; -0.116 in assay [16]. The composite Z-score in [1] was -0.311 (inactive). Moreover, the z-score in [15] is 0.014; in assay [17], -0.287 (inactive).
With `CO[C@H]([C@@H](C)[C@H](OC)c1ccccc1)[C@H](C)[C@@H](OC)[C@H](C)C(C)=O`, the composite z-score with Albumin (Bos taurus) is -0.529; in assay [2], -0.13; in [3], -0.0551; in [4], -0.505; in assay [5], -0.74; in assay [6], -0.32. The composite z-score with Sam68 (KHDRBS1) is -1.24; in [7], -0.326; in assay [8], -2.34; in assay [9], 1; in assay [10], -0.744; in [11], 0.27. The composite z-score is -0.464 in assay [12]; -0.304 in [13]; 0.0135 in assay [14]; 0.128 with Lefty1; -0.496 in assay [16]. In assay [1], the composite Z-score was 0.837 (inactive). Moreover, the values for the z-score in [15] and in [17] were 1.1 and -1.87 (inactive), respectively.
As for `CCOC(=O)[C@H](Cc1ccccc1)NC(=O)CCC1CC(OC(=O)NCc2ccc3c(c2)OCO3)CC2(CCCC(COC(=O)NCc3ccccc3)O2)O1` (stereo not given in full), the composite z-score is 0.3 in the assay with Albumin (Bos taurus); 0.0437 in [2]; -0.0728 in assay [3]; 0.373 in [4]; 0.248 in [5]; 0.0766 in assay [6]. Also, the composite z-score is 1.06 with Sam68 (KHDRBS1); 0.261 in assay [7]; 0.915 in assay [8]; 1 in [9]; 1.12 in assay [10]; -0.108 in assay [11]. Further, the composite z-score worked out at 0.347 in assay [12]; 0.725 in assay [13]; 0.69 in [14]; 0.688 in the assay with Lefty1; 0.335 in [16]. Further, the composite Z-score in assay [1] was 0.255 (inactive). The z-score was 1.64 in [15] and 0.66 (inactive) in [17].
Regarding `CO[C@@H]1COC(=O)CC=C[C@@H](C)[C@@H]2C=C[C@H](O)[C@@H](COC(=O)[C@H](C)NC(=O)CC=C[C@H]1C)O2`, the composite z-score with Albumin (Bos taurus) is -0.107; in assay [2], -0.0328; in assay [3], -0.164; in assay [4], -0.455; in assay [5] it was -1; in assay [6], 1.27. Also, the composite z-score in the assay on Sam68 (KHDRBS1) was 0.249; in [7], 1.54; in assay [8], -0.016; in assay [9], 1.85; in assay [10], -0.794; in [11], -0.407. The composite z-score in assay [12] was -0.734; in [13] it was 1.11; in assay [14], 1.73; with Lefty1 it was 1.53; in [16] it was -0.17. Further, the composite Z-score in assay [1] was 0.581 (inactive). The z-score was -1.23 in assay [15] and 1.02 (inactive) in assay [17].
